Rows were chosen to be rich in hits. Some 7.1% of all compounds tested hit in one or more screens of this group.
IL1B secr inh: inflammasome signaling inhibition, IL-1 beta readout | activity change, % at 57.5 µM | 360,000 tested, 4.7% active | THP-1 LPS/ATP IL-1B secretion, AlphaLISA, 16 h; stronger effect = lower value; in the data active = activity change below about -50%; inconclusive = mostly about -30% to -49%; also: % is scaled to controls: 0 for no effect and ±100 for the full control effect
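THP-1 cells pretreated 1 hr with compounds (up to 57.5 uM final), then stimulated with LPS (250 ng/mL final) plus ATP (1.25 mM final); secreted IL-1B measured by AlphaLISA after 16 hr, decreased signal indicating inhibition.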
ATXN2 expr inh: inhibitors of ATXN2 expression; 360,000 tested, 0.72% active; HEK-293 ATXN2-luciferase reporter, luminescence, 24 h; AID 1745845; Potency, µM (doses to about 57 µM), for inactives: at the top dose activity change, negative = inhibition, hits mostly inhibitors; also: potency is read from the fitted curve at half-maximal effect; % is scaled to controls: 0 for no effect and ±100 for the full control effect; nearly all actives have a fitted effect of over 55% in size
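qHTS (up to 57 uM final) was run with 24 h compound exposure of reporter cells at 37 °C. Each well was multiplexed: SteadyGlo luminescence measured ATXN2-luciferase expression after a fluorogenic Gly-Phe-AFC viability readout (25 uM final).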
PINK1 modulator: modulators of PINK1 expression; PINK1 immunofluorescence, high-content cytometry, 24 h; Potency, µM (titrated, usually from 76.6 µM), for the others: at the highest dose activation (PINK1 increase), most hits filed as activators; 410,000 tested, 0.2% active; active = well fitted activation curve with a large enough effect; inconclusive = small, poorly fitted or top-dose-only effect; cell line not stated here; also: potency is read from the fitted curve at half-maximal effect; % of control where 0% means no effect; nearly all actives have a fitted effect of over 65% in size
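PINK1 protein level read as immunofluorescence by microplate cytometer in a fixed, stained stable cell line after 24 h exposure to five compound concentrations, with CCCP as control.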
MCF10A rerep: inducers of DNA re-replication in MCF 10A breast cells; MCF 10A DNA re-replication, Hoechst nuclear intensity, 48 h; Potency, µM (doses to about 46.1 µM), without a hit: at the highest dose activity, positive = re-replication, usual class: activators; 350,000 tested, 2.9% active; AID 624296; also: potency is read from the fitted curve at half-maximal effect; % of control where 0% means no effect; nearly all actives have a fitted effect of over 50% in size
SW480 rerep: induces DNA re-replication in SW480 colon adenocarcinoma cells. 340,000 tested, 1.8% active. SW480 DNA re-replication, Hoechst DNA content imaging, 48 h. Potency, µM (doses to about 46.1 µM), without a hit: at the top dose re-replication activation, most hits filed as activators; also: potency is read from the fitted curve at half-maximal effect; % of control where 0% means no effect; nearly all actives have a fitted effect of over 55% in size
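Cells (250 per well) received 23 nL compound or DMSO by pin tool and were kept 48 hr at 37 C, 5% CO2. Nuclei were then stained with Hoechst for 40 min and scanned for DNA content.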
S2 tox: reduces viability in counter-screen for ATXN expression inhibitors; S2 cells (HEK-293 line with an ATXN2-luciferase reporter) viability, CellTiter-Fluor protease fluorescence, 24 h; Potency, µM (titrated, usually from 56.7 µM), hits mostly cytotoxic; 400,000 tested, 0.49% active; also: potency is read from the fitted curve at half-maximal effect; nearly all actives have a fitted effect of over 40% in size
The depositor's hits bear a star; i = inactive; ? = inconclusive; · = not tested or not shown; [ ] = dose if it differs, or a comment. Unless noted, calls follow the shape of the dose curve; as a rule, active = well fitted curve in the direction sought with a large enough effect; inconclusive = small, poorly fitted or top-dose-only effect, or another doubt; inactive = no such curve, though single readings can be large; an effect the other way counts as inactive or inconclusive.

SMILES	IL1B secr inh	ATXN2 expr inh	PINK1 modulator	MCF10A rerep	SW480 rerep	S2 tox
COc1ccc(CCNc2nc3c(c(=O)n(C)c(=O)n3C)n2Cc2ccc(F)cc2)cc1OC	·	-16.6%	1.0%	·	·	?
CCCC1=Nc2cc(C(=O)NCCCN(CC)CC)ccc2Sc2ccccc21	·	31.6µM*	6.0%	·	·	?
Cc1cc(C=C2C(=O)N(C)C(=O)N(C)C2=O)c(C)n1-c1ccccc1	1.9	4.4%	-0.7%	4.5%	3.2%	i
COc1ccc(CCNc2nccn(-c3ccc(C)c(C)c3)c2=O)cc1OC	·	0.0%	0.5%	·	·	?
CCOc1ccc(Cl)cc1CNCCc1ccc(F)cc1	-57.3*	-16.2%	4.4%	?	-3.6%	?
Cc1ccc(N2C(=O)NC(=O)/C(=C\C=C\c3ccco3)C2=O)cc1	-97.1*	10µM*	-0.1%	7.31µM*	?	7.94µM*
Clc1ccc2c(c1)C(OC1CN3CCC1CC3)c1ccccc1CS2 (stereo not given)	-104.3*	?	-1.7%	?	?	·
CC(C)N1CCN(Cc2cccc([N+](=O)[O-])c2)CC1	16.4	11.7%	-0.4%	0.8%	1.84µM*	i
[Hg+][c]1ccccc1	·	·	-1.0%	51.1%	10.6µM*	·
CCCc1cc(=O)oc2c3c(cc(OCC(=O)N4CCC[C@H]4C(=O)O)c12)OC(C)(C)CC3	-6.4	5.7%	0.1%	-25.8%	-4.2%	i
O=c1[nH]c(=O)n(-c2ccc(Cl)cc2)c(O)c1C=Nc1ccc(S(=O)(=O)Nc2nccs2)cc1	5.6	5.3%	-0.5%	2.9%	2.5%	?
Cc1cc(N(CCCl)CCCl)ccc1/C=N/NC(=O)c1ccco1	6.3	?	-1.1%	?	?	i
COC1C(O)C(C)OC(OC2C(Oc3cccc4c(O)c5c(=O)oc6ccc(C)c7c(=O)oc(c34)c5c67)OC(C)C(O)C2O)C1O (stereo not given)	-99.7*	10µM*	-1.1%	8.2µM*	20.6µM*	i
O=C1NC(=O)N(c2ccccc2)C(=O)/C1=C/C=C/c1ccco1	-100.0*	·	-0.8%	?	14.6µM*	17.8µM*
CN(Cc1ccccc1)C(=O)CN1CCCC1=O	8.6	·	0.6%	-0.5%	0.1%	i
O=C(/C=C/c1ccc2c(c1)OCO2)c1c(O)n(CCC2=CCCCC2)c(=O)[nH]c1=O	0.4	-29.5%	-0.4%	1.84µM*	-0.1%	i
O=C(c1ccco1)N1CCC2(CC1)CN(Cc1ccncc1)C2	·	·	-0.8%	·	·	·
Cc1[nH]ccc2c1[nH]c1cc(=O)ccc12	-26.3	-20.0%	-0.3%	?	17.4%	i
O=C1NC(=O)N(c2ccc3c(c2)OCO3)C(=O)/C1=C/c1ccsc1	6.5	-11.8%	1.0%	?	43.7%	i
COCCCNC(=O)c1c(N)n(Cc2ccco2)c2nc3ccccc3nc12	-54.6*	-13.6%	-2.0%	11.6µM*	9.2µM*	·
O=C(Nc1ccc(Br)cc1C(=O)O)c1ccc2c(c1)C(=O)N(Cc1ccccc1)C2=O	5.1	-21.2%	-0.1%	?	0.3%	i
NC(Cc1ccc(F)cc1)c1csc(Nc2ncccn2)n1 (stereo not given)	-25.4	?	-0.6%	·	·	i
CCN(CC)C(=O)Cn1cc(/C=C2\C(=O)NC(=O)N(c3ccccc3F)C2=O)c2ccccc21	-94.4*	?	-3.9%	?	0.8%	?
O=C(/C=C/c1c[nH]c2ccccc12)c1c(O)n(CCc2ccccc2)c(=O)[nH]c1=O	·	29.1%	0.8%	16.4µM*	18.4µM*	·
C[C@H](CCC(=O)O)[C@H]1CC[C@@H]2[C@@H]3[C@@H](O)C[C@H]4C[C@@H](O)CC[C@@]4(C)[C@H]3CC[C@@]21C	·	·	·	-5.6%[20.6 µM]	-4.4%[20.6 µM]	·
SMILES	IL1B secr inh	ATXN2 expr inh	PINK1 modulator	MCF10A rerep	SW480 rerep	S2 tox
COC1CC(=C(c2cccs2)c2cccs2)C[N+](C)(C)C1 (stereo not given)	·	-2.6%	·	1.7%	-3.3%	i
COc1ccc2c3c1O[C@H]1[C@@H](O)C=C[C@H]4[C@@H](C2)NCC[C@@]341	·	·	·	·	·	i
Fc1ccc(CCNCc2ccccc2Cl)cc1	-5.7	7.2%	-0.3%[38.3 µM]	3.9%	-1.0%	i
CC(=O)Oc1c2c(c(CC=C(C)C)c3c1C(=O)C1=CC4CC5C(C)(C)OC(C/C=C(\C)C(=O)O)(C4=O)[C@]15O3)OC(C)(CCC=C(C)C)C=C2 (stereo not given in full)	·	·	-2.3%	·	·	·
CCc1ccccc1Nc1nn2c(=O)c3ccc(C(=O)Nc4cc(C)cc(C)c4)cc3nc2s1	·	?	2.3%	·	·	?
Cn1cc[n+](C)c1P(=S)(c1ccccc1)c1ccccc1	2.1	·	1.0%	-7.4%	1.8%	i
Cc1cc([N+](=O)[O-])c2ccccc2[n+]1[O-]	-98.6*	·	-0.4%	16.4µM*	14.6µM*	·
Cc1ccc(-n2cc(CNC(C)Cc3cnccn3)c(-c3cccc(C)c3)n2)cc1 (stereo not given)	-76.1*	-7.7%	1.4%	?	?	?
CC1CCOC(=O)C=CC=CC(=O)OC2CC3OC4C5OC5(C)C(O)CC4(COC(=O)C1O)C2(C)C31CO1 (stereo not given)	-103.7*	0.267µM*	-6.9%	0.231µM*	?	0.267µM*
CN1CC[C@@]2(C)c3cc(O)ccc3N(C)[C@@H]12	-25.6	-22.3%	5.6%	15.6%	10.3%	14.1µM*
O=C(Oc1ccccc1)N1CCC2(CCN(Cc3ccccc3)CC2)CC1	·	·	0.0%	·	·	·
Cc1cc(N2CCOCC2)ccc1/C=C1\C(=O)NC(=O)N(c2ccccc2)C1=O	-6.2	-8.7%	2.7%	2.1%	1.9%	i
c1ccc(C(OCCN2CCN(c3ncccn3)CC2)c2ccccc2)cc1	-76.1*	0.0%	-0.1%	?	1.1%	i
COc1ccc(C(CNC(=O)Cc2ccc(Cl)c(Cl)c2)N(C)C)cc1 (stereo not given)	-50.9*	108.5%	-2.9%	5.5%	-1.1%	i
Cc1ccc(OCC(=O)N2CCN(C3CCC(c4ccccc4)CC3)CC2)cc1 (stereo not given)	-8.5	-20.2%	4.8%	13µM*	-2.1%	i

High-throughput results deposited in PubChem by National Center for Advancing Translational Sciences (NCATS).
